Out of some 310,000 compounds screened, about 14,000 (4.5%) showed an effect of 50% or more. The effect is printed as a negative number. Only a selection was taken, and strong results are over-represented in it overall.
Each molecule was assayed against human ether-à-go-go-related gene (hERG) potassium channel (human, UniProt Q12809) (assay: primary screen, population patch clamp on CHO cells stably expressing hERG; higher = less effect of the substance).
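Note: peak tail current of the secondary pulse compared with the same well before compound.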

Sequence of human ether-à-go-go-related gene (hERG) potassium channel (Q12809 whole entry, looked up): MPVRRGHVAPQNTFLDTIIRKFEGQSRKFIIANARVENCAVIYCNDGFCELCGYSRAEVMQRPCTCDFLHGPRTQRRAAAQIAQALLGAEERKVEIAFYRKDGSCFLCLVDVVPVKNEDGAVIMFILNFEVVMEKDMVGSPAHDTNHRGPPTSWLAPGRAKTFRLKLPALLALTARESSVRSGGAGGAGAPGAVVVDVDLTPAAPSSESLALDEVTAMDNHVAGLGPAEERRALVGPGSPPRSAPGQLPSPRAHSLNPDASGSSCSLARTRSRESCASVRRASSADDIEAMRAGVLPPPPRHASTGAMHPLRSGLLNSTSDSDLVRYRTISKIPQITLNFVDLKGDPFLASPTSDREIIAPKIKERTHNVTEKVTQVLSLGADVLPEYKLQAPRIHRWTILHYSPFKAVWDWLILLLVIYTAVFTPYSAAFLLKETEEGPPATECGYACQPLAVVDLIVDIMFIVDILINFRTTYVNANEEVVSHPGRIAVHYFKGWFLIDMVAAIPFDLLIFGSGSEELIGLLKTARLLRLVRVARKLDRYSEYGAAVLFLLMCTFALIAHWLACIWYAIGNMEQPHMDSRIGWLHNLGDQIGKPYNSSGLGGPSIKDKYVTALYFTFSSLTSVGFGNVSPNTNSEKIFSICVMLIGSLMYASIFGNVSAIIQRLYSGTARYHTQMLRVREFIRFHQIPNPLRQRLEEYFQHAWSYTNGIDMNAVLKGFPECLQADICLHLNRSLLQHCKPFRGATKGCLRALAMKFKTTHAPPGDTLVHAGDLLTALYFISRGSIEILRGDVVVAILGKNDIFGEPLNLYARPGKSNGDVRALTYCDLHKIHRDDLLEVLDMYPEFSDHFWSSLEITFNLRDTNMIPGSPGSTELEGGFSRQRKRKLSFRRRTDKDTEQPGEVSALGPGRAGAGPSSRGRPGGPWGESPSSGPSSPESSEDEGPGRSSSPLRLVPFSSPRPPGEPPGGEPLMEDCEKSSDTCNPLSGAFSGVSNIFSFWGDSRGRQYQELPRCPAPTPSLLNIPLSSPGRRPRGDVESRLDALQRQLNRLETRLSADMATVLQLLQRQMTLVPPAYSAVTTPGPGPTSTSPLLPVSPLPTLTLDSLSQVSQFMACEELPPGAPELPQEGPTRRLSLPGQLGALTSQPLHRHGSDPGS

In order of falling “hERG current change (%, negative = inhibition) at 10uM” value:
1. Nc1ccc(C2(c3ccc(N)cc3)CCCCC2)cc1  22.1%
2. COc1ccc(CCn2c(=N)c(S(=O)(=O)c3ccc(Cl)cc3)cc3c(=O)n4ccccc4nc32)cc1  20.5%
3. O=C(Cc1ccc(Cl)c(Cl)c1)Nc1cccc2ncccc12  20.2%
4. COc1ccc(NC(=O)CNC(=O)C2CCCCC2)cc1  18.1%
5. COc1ccc(Cn2c(=O)[nH]c3cc(C(=O)NC4CCCC4)ccc3c2=O)cc1  15.1%
6. COc1ccc(CCn2c(=N)c(S(=O)(=O)c3ccc(C)cc3)cc3c(=O)n4ccccc4nc32)cc1  15.1%
7. COc1cc(C(=O)N(Cc2ccc(C)o2)C2CCS(=O)(=O)C2)cc(OC)c1OC (centres unmarked)  14.4%
8. COc1ccc(CCn2c(=N)c(S(=O)(=O)c3ccccc3)cc3c(=O)n4ccccc4nc32)cc1  10.9%
9. O=C(/C=C/c1ccco1)Nc1ccc(N2CCCC2)cc1  10.5%
10. Cc1ccc(OCC(=O)Nc2ccc(N3CCN(C(=O)c4ccc(C)cc4)CC3)cc2)cc1  9.99%
11. Cc1cc(=S)c2cccc(C)c2[nH]1  9.4%
12. CCCCN(C(=O)c1ccc2ccccc2c1)c1c(N)n(CCCC)c(=O)[nH]c1=O  8.11%
13. Cc1ccc(S(=O)(=O)c2cc3c(=O)n4ccccc4nc3n(CCc3ccccc3)c2=N)cc1  5.39%
14. CCOC(=O)c1cnc2nc(NCc3ccc(OCc4ccccc4)cc3)[nH]n2c1=O  5.06%
15. Cc1ccc(C(=O)CCNc2cccc(Br)c2)o1  4.71%
16. N=c1c(S(=O)(=O)c2ccc(Cl)cc2)cc2c(=O)n3ccccc3nc2n1CCc1ccccc1  4.68%
17. Cc1cccc(OCC(=O)Nc2ccc(N3CCN(C(=O)c4ccccc4)CC3)cc2)c1C  3.45%
18. COc1ccc(NC(=O)c2cc3c(=O)n4ccccc4nc3n2C)c(OC)c1  2.99%
19. Cc1nn(Cc2c(F)c(F)c(F)c(F)c2F)c(C)c1NC(=O)c1cccc(COc2ccc(Cl)cc2)c1  2.49%
20. ONC(=Nc1ccccc1)c1ccccc1Cl  2.37%
21. CCCCCCC(=O)Nc1ccc(C(=O)N2CCCC2)cc1  0.864%
22. COCCCNC(=O)c1c(N)n(-c2ccc(S(N)(=O)=O)cc2)c2nc3ccccc3nc12  0.473%
23. O=C1c2oc3ccc(Br)cc3c(=O)c2C(c2cccc(F)c2)N1CCO (centres unmarked)  -1.34%
24. O=C(/C=C/c1ccco1)N1CCN(c2ccccc2)CC1  -1.71%
25. COc1cccc(-c2csc(NNC(=O)c3cccs3)n2)c1  -2.17%
26. CCN(C(=O)c1cc2c(=O)n3ccccc3nc2n1CCCOC)C1CCCCC1  -2.32%
27. O=C(Nc1cccnc1)c1cc(-c2ccc(Br)cc2)nc2ccccc12  -2.53%
28. CC1CCN(c2c(NCC3CCC(C(=O)NCCc4ccc(Cl)cc4)CC3)c(=O)c2=O)CC1 (centres unmarked)  -3.81%
29. CCCOc1ccc(C(=O)N/N=C/c2ccc(-c3ccc(S(=O)(=O)Nc4ncccn4)cc3)o2)cc1  -7.38%
30. COc1ccc(CCn2c(C3CCCCC3)nc3c(c(=O)c4ccccc4n3C)c2=O)cc1OC  -8.08%
31. CCN1C(=O)c2cccc3c(NS(=O)(=O)c4ccc(NC(C)=O)cc4)ccc1c23  -8.89%
32. O=C(COc1ccc(Cl)cc1)NCCSCc1cccc(Cl)c1  -13.5%
33. CCc1ccccc1NC(=O)CCC(=O)N1CCSc2ccccc21  -14.7%
34. O=C(c1ccco1)N1CCN(c2cc(C(F)(F)F)nc3ncnn23)CC1  -16.7%
35. O=C(NCc1cccnc1)c1ccc(Br)s1  -16.9%
36. COCCCn1c(SCC(=O)NC2CCCCC2)nc2ccccc2c1=O  -16.9%
37. Cc1ccc(C(=O)N2CCN(c3ccc(NC(=S)NC(=O)Cc4ccccc4)cc3)CC2)cc1  -17.1%
38. Cc1ccc(C)c(S(=O)(=O)N2CCN(CC(=O)NC(=O)NCc3ccco3)CC2)c1  -24.5%
39. Fc1cccc(CNc2ncnc3ccc(-c4ccc5c(c4)OCO5)cc23)c1  -31%
40. COc1ccc(C(=O)N2CCN(c3ccc(NC(=O)Cc4ccccc4)cc3)CC2)cc1  -31.8%
41. CCCCCC(=O)Nc1ccc(N2CCN(C(=O)CCC)CC2)cc1  -32.8%
42. O=S1(=O)N=C(N2CCc3ccccc3C2)c2ccccc21  -39%
43. O=C(/C=C\c1ccco1)Nc1ccc(N2CCN(C(=O)c3ccccc3)CC2)cc1  -55.7%
44. CCCCCC(=O)Nc1ccc(N2CCN(C(=O)c3ccccc3)CC2)cc1  -62.8%
45. COc1ccc(Cn2c(=N)c(C(=O)NC3CCCCC3)cc3c(=O)n4ccccc4nc32)cc1  -68.9%
46. Cc1ccc(C(=O)N2CCN(c3ccc(NC(=O)Cc4ccccc4)cc3)CC2)cc1  -71.5%
47. Cc1ccc(C(=O)N2CCN(c3ccc(NC(=O)COc4ccccc4C)cc3)CC2)cc1  -73.6%
48. COc1ccc(CCn2c(=N)c(C(=O)N3CCN(C)CC3)cc3c(=O)n4ccccc4nc32)cc1  -76.2%
49. COCCCn1c(=N)c(C(=O)NC2CCCCC2)cc2c(=O)n3ccccc3nc21  -78.8%
50. COc1ccc(CCn2c(=N)c(C(=O)NC3CCCC3)cc3c(=O)n4ccccc4nc32)cc1OC  -79.2%
51. COc1ccc(CCn2c(=N)c(C(=O)NC3CCCCC3)cc3c(=O)n4ccccc4nc32)cc1  -79.4%
52. N=c1c(C(=O)NC2CCCCC2)cc2c(=O)n3ccccc3nc2n1CCc1ccccc1  -81.1%
53. COc1ccc(CCn2c(=N)c(C(=O)NC3CCCC3)cc3c(=O)n4ccccc4nc32)cc1  -81.9%

— paper PMC4336329 (PLoS ONE, 2015)
